# From PubChem BioAssay
# Mcl1-Noxa inh – Mcl-1/Noxa binding inhibitors, primary screen, biochemical, TR-FRET, 1536-well; Induced myeloid leukemia cell differentiation protein Mcl-1 (Homo sapiens), Q07820; inhibition, % at 21.7 µM; 220,000 compounds, 1.5% hits; TR-FRET Mcl-1/Noxa peptide binding, 2 h;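 active means compounds that cut the protein-peptide binding signal by more than 50% relative to plate controls in a single-dose test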;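 further: His-tagged Mcl-1 with rhodamine Noxa BH3 peptide and terbium anti-His antibody; 0% = Mcl-1 plus Noxa peptide wells and 100% = peptide-only wells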
# Target sequence (Q07820 whole entry, looked up): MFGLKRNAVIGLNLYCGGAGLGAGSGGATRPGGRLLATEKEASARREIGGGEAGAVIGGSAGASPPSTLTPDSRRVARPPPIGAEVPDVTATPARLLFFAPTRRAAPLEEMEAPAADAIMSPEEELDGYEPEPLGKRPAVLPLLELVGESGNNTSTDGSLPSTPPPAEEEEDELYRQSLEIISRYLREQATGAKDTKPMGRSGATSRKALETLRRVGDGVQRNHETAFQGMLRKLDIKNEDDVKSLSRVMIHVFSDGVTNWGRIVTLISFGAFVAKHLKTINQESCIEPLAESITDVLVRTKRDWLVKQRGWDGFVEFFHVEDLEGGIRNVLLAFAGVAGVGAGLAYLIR
# Mcl-1 Bim block – inhibitors of Bim peptide binding to Mcl-1, primary screen, biochemical, bead-based flow cytometry, multiplex; 190,000 compounds, 0.1% hits; Bim peptide-Mcl-1 binding; Induced myeloid leukemia cell differentiation protein Mcl-1 (Homo sapiens), Q07820; inhibition, % at 10 µM; AID 1009, 2008; in the data active means inhibition above about 40%;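 further: 0% = no compound tracer wells and 100% = peptide blocker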
# Mcl1-Bid inh – Mcl-1/Bid binding inhibitors, primary screen, biochemical, TR-FRET, 1536-well; AID 1021, 2008; TR-FRET Mcl-1/Bid-Dy647 peptide binding; inhibition, % at 21.7 µM; 220,000 compounds, 0.97% hits;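 active means compounds that cut the binding signal by more than half at the single screening dose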;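 further: His-tagged Mcl-1 with europium anti-His antibody binding Bid BH3 peptide; 0% = Mcl-1 plus peptide wells and 100% = peptide-only wells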
# Bcl-xL primary – inhibitors of human Bcl-xL, primary screen, biochemical, fluorescence polarization, HTS; Bcl-2-like protein 1 (Homo sapiens), Q07817; 320,000 compounds, 0.7% hits; GST-Bcl-xL / FITC-Bim BH3 peptide fluorescence polarization; inhibition, % at 10.9 µM;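 active means inhibition above the mean of all tested compounds plus 3 SD, cutoff set per campaign, cut at about 30% in these data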;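 further: 0% = DMSO wells and 100% = unlabeled Bim-BH3 peptide competitor; inhibitors lower millipolarization by displacing the labeled peptide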
# Target sequence (Q07817 whole entry, looked up): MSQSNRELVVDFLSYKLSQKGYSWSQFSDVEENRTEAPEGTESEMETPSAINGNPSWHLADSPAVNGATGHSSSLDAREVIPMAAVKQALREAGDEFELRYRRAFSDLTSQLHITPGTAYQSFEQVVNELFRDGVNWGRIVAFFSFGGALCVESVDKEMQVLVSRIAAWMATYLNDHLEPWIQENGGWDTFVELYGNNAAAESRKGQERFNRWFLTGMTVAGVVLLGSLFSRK
# MCL1-BIM inh – inhibitors of MCL1 binding to BIM-BH3, primary screen, biochemical, fluorescence polarization; GST-MCL1 / FITC-Bim-BH3 fluorescence polarization; 320,000 compounds, 0.68% hits; AID 2057, 2009; inhibition, % at 10.9 µM;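 active means inhibition above the mean inhibition of all tested compounds plus 3 SD, set per campaign, cut at about 40% in these data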;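 further: 0% = DMSO wells and 100% = unlabeled Bim-BH3 peptide control; higher means more loss of mP so more displacement of Bim peptide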
# GLD-1 TGE inh – GLD-1/TGE RNA complex disruptors, primary screen, biochemical, fluorescence polarization. AID 2280, 2010. Female germline-specific tumor suppressor gld-1 (Caenorhabditis elegans), Q17339. 320,000 compounds, 0.44% hits. inhibition, % at 5.96 µM. purified GLD-1 + fluorescein TGE RNA;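 active means percent inhibition above a per-plate cutoff, the plate mean of test compounds plus 3 SD, cut at about 30% in these data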;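 further: 0% = DMSO wells with GLD-1 and probe and 100% = wells lacking GLD-1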
# * hit, by the source's call; / = no result shown. In the library only some 2.3% were active in any assay of this set; here they are far more common.
SMILES,Mcl1-Noxa inh,Mcl-1 Bim block,Mcl1-Bid inh,Bcl-xL primary,MCL1-BIM inh,GLD-1 TGE inh
O=C1NC(=O)/C(=C/c2ccc(-c3cc(C(=O)O)ccc3Cl)o2)S1,/,/,/,21,42*,3
COC(=O)CSc1[nH]c2ccc(Br)cc2c1[N+](=O)[O-],17,0,-3,6,12,-2
O=c1[nH]c(/C=C/c2ccccc2[N+](=O)[O-])nc2ccccc12,4,-10,54*,-1,0,5
CC(=O)Nc1nc2cc3c(cc2s1)OCO3,-2,-1,-18,1,-1,0
Clc1ccc(OCc2nc(-c3ccncc3)no2)cc1,4,0,-4,3,1,-1
C=CCN1C(=O)/C(=C2/C(=O)N(CC(=O)O)c3ccccc32)S/C1=N/c1nccs1,89*,1,-38,/,/,/
Cc1ccc2cc3c(N)c(C(=O)N4CCOCC4)sc3nc2c1,22,-3,-55,4,5,-5
C#CCOCCOCCOCCNc1nc(N2CCN(C(=O)[C@H](CCCCN)n3cc(CCCC)nn3)CC2)nc(N2CCN(C(=O)[C@H](Cc3ccc(O)cc3)n3cc(CCO)nn3)CC2)n1,45,-1,57*,5,15,-7
COC(=O)CSc1nc(N)c(C#N)c(-c2ccc(O)cc2)c1C#N,39,/,57*,2,4,5
COc1cccc(CN2CCN(Cc3c(C)nn(C(C)C)c3C)CC2CCO)c1 (stereo unspecified),10,0,-27,5,16,4
COc1cc(/C=C2\SC(=S)N(C(C(=O)O)c3ccccc3)C2=O)ccc1O (stereo unspecified),32,/,6,-2,0,-51
O=C(NN=Cc1ccc(OC(F)F)cc1)c1ccc(NS(=O)(=O)c2cccs2)cc1,/,/,/,/,/,-5
CC(C)OCCCNC(=O)C(=O)NCCCOC(C)C,11,-4,8,40*,1,19
Cc1ccc(NC2=CC(=O)C(=O)c3ccccc32)c(C)c1,/,/,/,1,4,9
COc1ccc(Cl)cc1NC(=S)N(Cc1ccccc1C)CC1CCC(C(=O)O)CC1 (stereo unspecified),-5,-4,-48,2,-1,6
COc1cc(OC)c([N+](=O)[O-])cc1/C=N/NC(=O)c1ccncc1,71*,7,-5,5,14,0
O=[N+]([O-])c1cc(Oc2cccnc2)cc([N+](=O)[O-])c1,-9,-6,10,2,5,4
CC(=O)c1sc2nc(-c3cccs3)ccc2c1N,74*,-4,-59,-1,30,-2
COc1ccc(C(=O)NC(=S)Nc2ccc(N3CCCC3)cc2)cc1,17,0,-31,4,12,6
CN(C)c1ccc(NC(=O)c2ccc(COc3cccc(Cl)c3)o2)cc1,85*,0,-12,3,4,1
CC[C@H](C)/C=C(C)/C=C/C1=CC2=CC(=O)[C@]3(C)OC(=O)[C@@H](C(C)=O)[C@@H]3C2=CO1,4,1,-13,38*,47*,34*
O=C(O)c1ncsc1-c1ccccc1,18,/,9,9,8,2
COc1cc2[nH]c(C(=O)N3CCN(c4ccc(F)cc4)CC3)cc2c(OC)c1OC,/,/,/,5,0,-2
C=C(C)C(=O)Nc1cccc(C2=NOC3(C2)C[C@H](C(N)=O)N(C(=O)COc2ccc(Cl)cc2)C3)c1 (stereo partly specified),69*,/,-129,2,12,0
COc1ccc(/C=N/NC(=O)c2cccc([N+](=O)[O-])c2)cc1O,27,0,-31,-4,3,-3
SMILES,Mcl1-Noxa inh,Mcl-1 Bim block,Mcl1-Bid inh,Bcl-xL primary,MCL1-BIM inh,GLD-1 TGE inh
O=C(NCCO)Nc1ccc2nc(-c3ccco3)c(-c3ccco3)nc2c1,106*,15,18,136*,145*,78*
Cc1ccc(NC(=O)CSc2nnc(C)n2-c2ccccc2)cc1,4,-2,-6,-4,5,-1
CC(C)(CCC(=S)N1CCOCC1)C1CCCCC1,/,/,/,-1,0,4
CN(c1ccccc1)S(=O)(=O)c1cccc(NC(=O)c2cncc(Br)c2)c1,12,/,-6,-1,5,-2
N#Cc1c2ccccc2nc2ccccc12,26,/,-5,37*,7,6
CCN(CC(=O)Nc1c(C(=O)OC)[nH]c2ccc(Cl)cc12)c1ccc2c(c1)OCO2,43,6,59*,49*,49*,1
O=C1SC(SCc2ccccc2Cl)=N/C1=C\c1ccc(C(=O)O)cc1,80*,-2,-34,8,14,-2
CC(=O)NC(C)C(=O)OCC(=O)c1ccc(-c2ccccc2)cc1 (stereo unspecified),2,5,-4,-11,-6,-2
O=C(Nc1ccc(S(=O)(=O)Nc2nccs2)cc1)c1cccc(N2C(=O)c3ccccc3C2=O)c1,53*,-1,-98,4,2,-3
CCOc1ccc2[nH]c(SCC(=O)OC)c([N+](=O)[O-])c2c1,18,5,-1,39*,36,30
Cc1ccc(NC(=O)c2cc(S(=O)(=O)NCCC3=CCCCC3)ccc2F)cc1F,10,68*,-4,3,8,4
CC[C@H](C)[C@H](NS(=O)(=O)c1ccc(C)cc1)C(=O)N1CCC(C(=O)N[C@H](C(=O)O)C(C)C)CC1,15,-1,0,41*,22,6
COc1ccc(CNC(=O)COC(=O)c2ccc(C(=O)c3ccccc3)cc2)cc1,/,/,/,/,/,-6
S=c1[nH]nc(-c2cccc(Cl)c2)n1/N=C/c1ccc(-c2ccccc2Br)o1,72*,/,46,-18,-7,-8
O=C(Nc1nccs1)c1cc(-c2ccco2)nc2ccccc12,81*,-8,-88,4,23,3
N#Cc1ccccc1S(=O)(=O)N1CCN(C(=O)CCC2CCCC2)CC1,/,/,/,-12,-14,3
COc1ccc(/C=C2/C(=O)N(c3nc4ccccc4s3)N=C2CSc2ccc(Cl)cc2)cc1,91*,1,51*,1,-3,1
O=C(C[n+]1cc(Br)cc(Br)c1)c1ccc(Cl)cc1,/,/,/,2,-5,-5
